ChEMBL document CHEMBL1201862, “PubChem BioAssay data set” (2004)
Out of some 55,000 […] screened, about 2,600 (4.7%) were called active. Rule as the data show it: active = GI50 up to about 1.1 µM and inactive = higher. Only a sample is shown. Entries with a potency or affinity are not part of this list.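 These data come from cells grown in 96-well plates and exposed to compound for 48 hours at five concentrations. Here, GI50 denotes the concentration required for 50% inhibition of growth.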

test system: OVCAR-4; assay: NCI tumour cell line growth inhibition, 48 h

Row | Substance | GI50 [µM]
1 | [Bis(aminomethyl)tetramethylenesilane]dichloropaltinum(II), CHEMBL2146205 | 59.8
2 | [Bis(aminomethyl)tetramethylenesilane]tetrachloropaltinum(IV), CHEMBL2146189 | 19
3 | CISPLATIN, CHEMBL11359 | 1.49
4 | [Bis(aminomethyl)pentamethylenesilane]dichloropaltinum(II), CHEMBL2146202 | 5.46
5 | cis-Bis[[(trimethylsilyl)methyl]amino]tetrachloroplatinum(IV), CHEMBL2146191 | 5.53
6 | [Bis(aminomethyl)pentamethylenesilane]tetrachloropaltinum(IV), CHEMBL2146204 | 18.6
7 | [Bis(aminomethyl)dimethylsilane]tetrachloroplatinum(IV), CHEMBL2146190 | 18.8
8 | [Bis(aminomethyl)dimethylsilane]dichloroplatinum (II), CHEMBL2146201 | 45.8
9 | [Bis(aminomethyl)ethylmethylsilane]tetrachloroplatinum(IV), CHEMBL2146192 | 10
10 | mu-(1,7-nanodiamine-N,N')bis-(cis-aminedichloroplatimum (II)), CHEMBL2146215 | 40.8
11 | [Bis(aminomethyl)diethylsilane]tetrachloroplatinum(IV), CHEMBL2146203 | 14.7
